# Results as given in PubChem BioAssay (NCI).
# Compounds without any hit were thinned out: in the full panel of roughly 83,000, 20% have a hit.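 Each cell line was grown in a 96-well plate and treated with one concentration of compound for 48 hours. Values below 10 were considered active.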 Values without a mark were called inactive. The source made the active and inactive calls.
# Experiments:
# Assay in all cases: NCI-60 one-dose screen, 48 h (100 = growth as untreated, 0 = no growth, -100 = all killed)
# Conditions in all cases: 10 µM unless noted
# SR leukemia = test system: SR leukemia
# RPMI-8226 leukemia = test system: RPMI-8226 leukemia
# OVCAR-8 ovarian = test system: OVCAR-8 ovarian
# OVCAR-5 ovarian = test system: OVCAR-5 ovarian
# OVCAR-4 ovarian = test system: OVCAR-4 ovarian
# SK-OV-3 ovarian = test system: SK-OV-3 ovarian
# IGROV1 ovarian = test system: IGROV1 ovarian
# OVCAR-3 ovarian = test system: OVCAR-3 ovarian
# HS 578T breast = test system: HS 578T breast
# NCI/ADR-RES ovarian = test system: NCI/ADR-RES ovarian
SMILES,growth (SR leukemia),growth (RPMI-8226 leukemia),growth (OVCAR-8 ovarian),growth (OVCAR-5 ovarian),growth (OVCAR-4 ovarian),growth (SK-OV-3 ovarian),growth (IGROV1 ovarian),growth (OVCAR-3 ovarian),growth (HS 578T breast),growth (NCI/ADR-RES ovarian)
CC(C)(C)c1[nH]nc2c1C(c1cc3ccccc3[nH]c1=O)Nc1cc(C(=O)OCc3ccccc3)ccc1N2 (centres undefined),38.9%,53.6%,64.9%,87.8%,54.3%,83%,78.5%,49.2%,66.6%,86.8%
COCCNC1=C(Cl)C(=O)c2ccccc2C1=O,105%,90.4%,89.5%,107%,93.6%,116%,126%,116%,105%,95.3%
c1csc(-c2nc(-c3cc4ccccc4c(N4CCOCC4)n3)cs2)c1,97.7%,106%,102%,124%,110%,99.5%,86.3%,111%,99.9%,94.2%
COc1cccc(-c2nn(-c3ccccc3)cc2-c2ccnc(NCCCNS(=O)(=O)c3cccc(F)c3)c2)c1,-7.52% (active),14.3%,12.1%,61.3%,34%,40.9%,29.6%,46.5%,32%,12.7%
C[Si](C)(C)Cc1ccccc1,143%,71.6%,107%,94.1%,113%,112%,125%,127%,120%,105%
CN(C)c1ccc(N)c2ccccc12,55%,68.8%,74.6%,75.4%,27.7%,85.2%,65.1%,-15.6% (active),–,77.2%
COc1ccc2c3c(c4ccccc4cc13)C(=O)N(CCN(C)CCN)C2=O,-31.8% (active),-45.1% (active),-52.5% (active),-65.9% (active),-79.4% (active),-6.29% (active),-48.4% (active),-62.5% (active),24.8%,-7.12% (active)
CC1(C)[C@@H](O)CC[C@]2(C)[C@H]3CC[C@@H]4[C@H]5[C@H](C(=O)/C=C/c6ccc(C(F)(F)F)cc6)CC[C@]5(CO)CC[C@@]4(C)[C@]3(C)CC[C@@H]12,17.8%,28.2%,55.7%,109%,38.4%,98.6%,61.5%,51.8%,59.6%,70.5%
CCOC(=O)N1CCN(CCCCOc2ccc(C(C)(C)CC)cc2)CC1,90.3%,84.4%,103%,106%,93.8%,104%,110%,103%,108%,88.2%
CCc1cccc(CC)c1NC(=O)c1sc2nc3c(cc2c1N)CCCC3,18.2%,85.8%,84.7%,95.3%,78.2%,81.9%,64.5%,54.6%,65.2%,45.3%
COc1cccc(-c2nn(-c3ccccc3)cc2-c2ccnc(NCCCNS(=O)(=O)c3ccc(C(F)(F)F)cc3)c2)c1,-13.1% (active),13.3%,30.7%,50.1%,33.5%,37.7%,39.6%,36%,38.7%,22.8%
Cc1cc(N2CCCC2)nc(N(CCNc2ccnc3cc(Cl)ccc23)Cc2ccco2)n1,-14.9% (active),-42.3% (active),57%,25.3%,38.6%,65.5%,4.93% (active),13.8%,62.1%,18.4%
CCCCCCCC(=O)SCC/C=C/[C@@H]1CC(=O)NCc2cccc(n2)CN(Cc2ccc(Cl)cc2)CC(=O)N[C@@H](C(C)C)C(=O)O1,8.39% (active),8.51% (active),-0.619% (active),-5.64% (active),28%,-24.5% (active),10.9%,3.13% (active),-5.68% (active),13%
COc1cc2c(cc1-c1c(C)noc1C)ncc1nc(C3CC3)n([C@H](C)COC(F)F)c12,25.5%,17.8%,46.3%,84.2%,58.7%,1.36% (active),58.6%,42%,8.14% (active),40.1%
Fc1ccc(Nc2ccc3c(OCCCN4CCOCC4)cccc3n2)cc1F,28%,41.3%,117%,67.8%,79%,96.9%,82.4%,85.8%,67.5%,76.9%
Cc1cccc2c1NC(=O)[C@@]21[C@H](C(=O)c2ccccc2)[C@]2(C(=O)Nc3ccccc32)[C@H]2CCCN21,-6.48% [100 µM] (active),30.9% [100 µM],-17.2% [100 µM] (active),101% [100 µM],-20.3% [100 µM] (active),11.1% [100 µM],43% [100 µM],2.54% [100 µM] (active),16% [100 µM],109% [100 µM]
C=C(C)[C@@H]1CC[C@]2(CN)CC[C@]3(C)[C@H](CC[C@@H]4[C@@]5(C)CCC(=O)NC(C)(C)[C@@H]5CC[C@]43C)[C@@H]12,-27.1% (active),37.9%,66.5%,97.8%,70.7%,92%,70.3%,88%,84.1%,70%
C[C@H]1[C@H]2C3=CC[C@@H]4[C@@]5(C)C/C(=C/c6ccco6)C(=O)C(C)(C)[C@@H]5CC[C@@]4(C)[C@]3(C)CC[C@@]2(C(=O)N2CCOCC2)CC[C@@H]1C,29.4%,40.4%,54.7%,96.6%,50.1%,107%,56.5%,55.6%,77.9%,83.1%
Brc1ccc2c(c1)c(-c1nc(-c3c[nH]c4ncccc34)cs1)cn2CCCN1CCCCC1,-47.5% (active),-47.9% (active),1.18% (active),32.3%,48.4%,63.1%,6.09% (active),-64.3% (active),52.1%,13.4%
CCCNc1nc(N(C)O)nc(N(C)O)n1,32.1%,38.1%,26.5%,64%,19.2%,45.2%,36.9%,-10.6% (active),71%,16.9%
O=C1c2cc3c(cc2-c2c1c1ccc(Cl)cc1c(=O)n2C[C@H](O)[C@@H](O)[C@H](O)CO)OCO3,0.866% (active),0.957% (active),1.03% (active),-2.44% (active),18.6%,-23.1% (active),9.99% (active),-10.4% (active),11.3%,7.03% (active)
O=C1NC(c2ccc(Cl)c(Cl)c2)=C/C1=C\c1ccccc1,17.1%,48.3%,74.4%,73.2%,-36.6% (active),100%,59.2%,50.8%,66.3%,83.7%
CCN1CCN(C(=O)[C@@]2(C)CC[C@]3(C)CC[C@]4(C)C(=CC(=O)[C@@H]5[C@@]6(C)CC[C@H](OCCC#N)C(C)(C)[C@@H]6CC[C@]54C)[C@@H]3C2)CC1,4.19% (active),63.2%,90.5%,92.3%,94.7%,99.2%,95.5%,100%,83.3%,93.3%
COc1ccc2c(c1)c(-c1nc(-c3c[nH]c4ncccc34)cs1)cn2CCCN1CCCCC1,-38% (active),-33% (active),49.1%,77.4%,62.6%,61.7%,34.4%,27.8%,59.7%,58.7%
COc1ccc(C(=O)c2ccc(C)cc2)c(OC)c1OC,56.6%,88.7%,90.4%,93%,99.7%,79.3%,71.6%,66.7%,86.9%,45.2%
C#CCN=C[C@]12CC[C@@H](C(=C)C)[C@@H]1[C@H]1CC[C@@H]3[C@@]4(C)CCC(=O)C(C)(C)[C@@H]4CC[C@@]3(C)[C@]1(C)CC2,36.5%,33%,57.2%,115%,53.5%,91.8%,-10.9% (active),62.3%,87.8%,64.2%
